# Reference: the supplement of paper PMC9794691
# Legend:
# Experiment in all cases: area under confluence curve of osimertinib + compound combination regimen (DTP regrowth); compare to osimertinib-only DTP control AUC of the same experiment (AUC (confluence x time, arbitrary))
# PC9 = test system: PC9
# Summary of the method: (§1)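 EGFR-mutant NSCLC lines were seeded at 20,000–30,000 cells/well in 48-well plates in RPMI 1640 with 10% FBS at 37 °C, 5% CO2. They got the EGFR inhibitor with a fixed-dose test compound upfront to the persister stage (10–21 days), then drug-free medium, or the inhibitor alone and then the test compound. Medium was refreshed every 3–4 days until inhibitor-only controls regrew to confluence. Area under the IncuCyte confluence–time curve came from Prism, median of triplicates where available.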
# H1975 = settings: test compound dose 1000 nM, DMSO control AUC in same experiment: 15857
# Summary of the method: as §1
# HCC2279 = settings: test compound dose 1000 nM, DMSO control AUC in same experiment: 14404
# Summary of the method: as §1
# HCC2935 = settings: test compound dose 1000 nM, DMSO control AUC in same experiment: 19215
# Summary of the method: as §1
# HCC4006 = settings: test compound dose 1000 nM, DMSO control AUC in same experiment: 18415
# Summary of the method: as §1
# HCC827 = settings: test compound dose 1000 nM, DMSO control AUC in same experiment: 21320
# Summary of the method: as §1
# II-18 = settings: test compound dose 1000 nM, DMSO control AUC in same experiment: 11834
# Summary of the method: as §1
smiles,measurement,setting,value
Cc1nc(Nc2n[nH]c3c2CN(C(=O)N[C@H](CN(C)C)c2ccccc2)C3(C)C)c2sccc2n1 + C=CC(=O)Nc1cc(Nc2nccc(-c3cn(C)c4ccccc34)n2)c(OC)cc1N(C)CCN(C)C [osimertinib],area under confluence curve,"PC9; test compound dose 100 nM, dosing schedule: sequential, osimertinib-only DTP control AUC in same experiment: 14258, DMSO control AUC in same experiment: 20347",3500
same,area under confluence curve,"PC9; test compound dose 100 nM, dosing schedule: upfront, osimertinib-only DTP control AUC in same experiment: 21499, DMSO control AUC in same experiment: 20347",12300
Oc1nc(-c2ccc(C(F)(F)F)cc2)nc2c1CSCC2 + C=CC(=O)Nc1cc(Nc2nccc(-c3cn(C)c4ccccc34)n2)c(OC)cc1N(C)CCN(C)C [osimertinib],area under confluence curve,"PC9; test compound dose 300 nM, dosing schedule: sequential, osimertinib-only DTP control AUC in same experiment: 12502, DMSO control AUC in same experiment: 49143",9570
same,area under confluence curve,"PC9; test compound dose 300 nM, dosing schedule: upfront, osimertinib-only DTP control AUC in same experiment: 28310, DMSO control AUC in same experiment: 49143",8680
COC[C@H]1Cn2cc(-c3nc(Nc4ccnn4C)ncc3C)nc2C(=O)N1Cc1ccc(F)c(F)c1 + C=CC(=O)Nc1cc(Nc2nccc(-c3cn(C)c4ccccc34)n2)c(OC)cc1N(C)CCN(C)C [osimertinib],area under confluence curve,"PC9; test compound dose 100 nM, dosing schedule: sequential, osimertinib-only DTP control AUC in same experiment: 11414, DMSO control AUC in same experiment: 31219",6430
same,area under confluence curve,"PC9; test compound dose 100 nM, dosing schedule: sequential, osimertinib-only DTP control AUC in same experiment: 14554, DMSO control AUC in same experiment: 49189",2470
same,area under confluence curve,"PC9; test compound dose 100 nM, dosing schedule: upfront, osimertinib-only DTP control AUC in same experiment: 18848, DMSO control AUC in same experiment: 31219",2020
same,area under confluence curve,"PC9; test compound dose 100 nM, dosing schedule: upfront, osimertinib-only DTP control AUC in same experiment: 24473, DMSO control AUC in same experiment: 49189",2580
Cc1nc(N2CCC3(CC2)CO[C@@H](C)[C@H]3N)c(CO)nc1-c1cccc(Cl)c1Cl + C=CC(=O)Nc1cc(Nc2nccc(-c3cn(C)c4ccccc34)n2)c(OC)cc1N(C)CCN(C)C [osimertinib],area under confluence curve,"H1975; dosing schedule: sequential, osimertinib-only DTP control AUC in same experiment: 22968",15500
same,area under confluence curve,"H1975; dosing schedule: upfront, osimertinib-only DTP control AUC in same experiment: 27164",17800
same,area under confluence curve,"HCC2279; dosing schedule: sequential, osimertinib-only DTP control AUC in same experiment: 26096",16900
same,area under confluence curve,"HCC2279; dosing schedule: upfront, osimertinib-only DTP control AUC in same experiment: 33120",21000
same,area under confluence curve,"HCC2935; dosing schedule: sequential, osimertinib-only DTP control AUC in same experiment: 22314",19500
same,area under confluence curve,"HCC2935; dosing schedule: upfront, osimertinib-only DTP control AUC in same experiment: 29846",27200
same,area under confluence curve,"HCC4006; dosing schedule: sequential, osimertinib-only DTP control AUC in same experiment: 12791",9900
same,area under confluence curve,"HCC4006; dosing schedule: upfront, osimertinib-only DTP control AUC in same experiment: 17269",14300
same,area under confluence curve,"HCC827; dosing schedule: sequential, osimertinib-only DTP control AUC in same experiment: 15330",6150
same,area under confluence curve,"HCC827; dosing schedule: upfront, osimertinib-only DTP control AUC in same experiment: 20798",13400
same,area under confluence curve,"II-18; dosing schedule: sequential, osimertinib-only DTP control AUC in same experiment: 8624",2640
same,area under confluence curve,"II-18; dosing schedule: upfront, osimertinib-only DTP control AUC in same experiment: 10856",3200
CNC(=O)c1cccc(-c2ccc3c(N4CCOC[C@@H]4C)nc(N4CCOC[C@@H]4C)nc3n2)c1 + C=CC(=O)Nc1cc(Nc2nccc(-c3cn(C)c4ccccc34)n2)c(OC)cc1N(C)CCN(C)C [osimertinib],area under confluence curve,"PC9; test compound dose 100 nM, dosing schedule: sequential, osimertinib-only DTP control AUC in same experiment: 13052, DMSO control AUC in same experiment: 28334",6580
same,area under confluence curve,"PC9; test compound dose 100 nM, dosing schedule: upfront, osimertinib-only DTP control AUC in same experiment: 17920, DMSO control AUC in same experiment: 28334",14800
Cc1cc(Nc2ncnc3ccc(NC4=NC(C)(C)CO4)cc23)ccc1Oc1ccn2ncnc2c1 [Tucatinib] + C=CC(=O)Nc1cc(Nc2nccc(-c3cn(C)c4ccccc34)n2)c(OC)cc1N(C)CCN(C)C [osimertinib],area under confluence curve,"PC9; test compound dose 1000 nM, dosing schedule: sequential, osimertinib-only DTP control AUC in same experiment: 13992, DMSO control AUC in same experiment: 30002",11100
same,area under confluence curve,"PC9; test compound dose 1000 nM, dosing schedule: sequential, osimertinib-only DTP control AUC in same experiment: 16279, DMSO control AUC in same experiment: 29345",17500
same,area under confluence curve,"PC9; test compound dose 1000 nM, dosing schedule: upfront, osimertinib-only DTP control AUC in same experiment: 19769, DMSO control AUC in same experiment: 29345",18600
same,area under confluence curve,"PC9; test compound dose 1000 nM, dosing schedule: upfront, osimertinib-only DTP control AUC in same experiment: 22377, DMSO control AUC in same experiment: 30002",17200
CC(=O)Nc1cccc(-n2c(=O)n(C3CC3)c(=O)c3c(Nc4ccc(I)cc4F)n(C)c(=O)c(C)c32)c1 [Trametinib] + C=CC(=O)Nc1cc(Nc2nccc(-c3cn(C)c4ccccc34)n2)c(OC)cc1N(C)CCN(C)C [osimertinib],area under confluence curve,"PC9; test compound dose 10 nM, dosing schedule: sequential, osimertinib-only DTP control AUC in same experiment: 14554, DMSO control AUC in same experiment: 49189",10400
same,area under confluence curve,"PC9; test compound dose 10 nM, dosing schedule: sequential, osimertinib-only DTP control AUC in same experiment: 14708, DMSO control AUC in same experiment: 21341",3390
same,area under confluence curve,"PC9; test compound dose 10 nM, dosing schedule: upfront, osimertinib-only DTP control AUC in same experiment: 21313, DMSO control AUC in same experiment: 21341",6970
same,area under confluence curve,"PC9; test compound dose 10 nM, dosing schedule: upfront, osimertinib-only DTP control AUC in same experiment: 24473, DMSO control AUC in same experiment: 49189",9410
